Hits are enriched below; roughly 11% of the tested compounds scored in any of these assays.
NPR1 antag: human Npr1 receptor antagonism; HEK293 hNpr1 GloSensor cGMP, ANP-stimulated luminescence; Potency, µM (doses to about 46.3 µM), most hits filed as inhibitors; 1.6% of 76,000 active; AID 1347048; calls by dose curve; also: nearly all actives have a fitted effect of over 60% in size
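HEK293 cells stably expressing human Npr1 and cGMP GloSensor pGS-40F, loaded 2 h with 2% GloSensor reagent, given compound 30 min at room temperature. Luminescence read before and 20 min after 0.1 nM hNppA.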
Luciferase inh: Photinus pyralis luciferase inhibition; AID 1347043; P08659; 2.5% of 76,000 active; purified P. pyralis luciferase, luminescence, biochemical; Potency, µM (doses to about 115 µM), hits mostly inhibitors; also: nearly all actives have a fitted effect of over 65% in size
Target sequence (P08659 whole entry, looked up): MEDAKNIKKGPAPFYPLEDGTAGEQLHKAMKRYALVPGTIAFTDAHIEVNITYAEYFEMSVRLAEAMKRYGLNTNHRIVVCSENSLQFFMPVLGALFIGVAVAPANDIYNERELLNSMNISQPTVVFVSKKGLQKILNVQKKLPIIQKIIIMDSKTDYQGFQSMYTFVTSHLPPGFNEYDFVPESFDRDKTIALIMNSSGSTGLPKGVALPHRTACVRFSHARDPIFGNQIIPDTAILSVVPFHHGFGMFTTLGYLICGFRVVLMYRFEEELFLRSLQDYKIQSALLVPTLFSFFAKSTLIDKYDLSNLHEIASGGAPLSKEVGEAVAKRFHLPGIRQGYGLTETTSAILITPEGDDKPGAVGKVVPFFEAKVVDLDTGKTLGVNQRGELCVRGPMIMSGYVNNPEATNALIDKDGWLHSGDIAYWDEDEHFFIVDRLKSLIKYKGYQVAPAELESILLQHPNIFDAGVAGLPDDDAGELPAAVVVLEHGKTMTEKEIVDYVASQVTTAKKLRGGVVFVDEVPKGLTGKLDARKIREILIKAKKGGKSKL
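Purified 10nM P. pyralis luciferase with 10uM D-luciferin and 10uM ATP in 50mM Tris acetate pH 7.5, 10mM Mg acetate, 0.01% Tween-20, 0.05% BSA. qHTS titration; luminescence read by CCD imager.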
HEK293 tox: kills HEK 293 cells; HEK 293 viability, ATP luminescence (CellTiter-Glo), 48-72 h; Potency, µM (titrated, usually from 115 µM), actives largely listed as inhibitors; 6.6% of 94,000 active; AID 1345083; also: nearly all actives have a fitted effect of over 60% in size
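CellTiter-Glo luminescence (cellular ATP) was read after 48 or 72 hr of compound exposure at 37 degree Celsius. Cells were HEK 293 plated at 250 cells/well.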
3T3 cytotox: NIH 3T3 cell cytotoxicity; NIH 3T3 viability, CellTiter-Glo ATP luminescence, 48-72 h; Potency, µM (doses to about 96.7 µM), most hits filed as inhibitors; 4.3% of 94,000 active; also: nearly all actives have a fitted effect of over 55% in size
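Cytotoxicity was measured by CellTiter-Glo ATP luminescence after 48 or 72 h compound exposure at 37 °C. Mouse NIH 3T3 fibroblasts were seeded at 400 cells/well and dosed by 23 nL pin transfer.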
Each line names hits and unclear results; the compound was inactive in the other large screens. Unless noted, calls follow the shape of the dose curve; as a rule, active = well fitted curve in the direction sought with a large enough effect; inconclusive = small, poorly fitted or top-dose-only effect, or another doubt; inactive = no such curve, though single readings can be large; an effect the other way counts as inactive or inconclusive.

COc1ccc(-c2nc(C(C)C)nc3c2CN([S+](=O)([O-])c2cccc(OC)c2)CC3)cc1	HEK293 tox inconclusive, 3T3 cytotox inconclusive
CC1=C[C@@H](CN2CCN(CCO)CC2)[C@H](C(C)C)C[C@H]1Cc1nnc(Cc2c[nH]c3ccccc23)o1	HEK293 tox inconclusive, 3T3 cytotox 28.2µM
CN1C[C@@H](NC(=O)Nc2ccccc2)C[C@H]1c1nc(Cc2ccccc2)no1	Luciferase inh 45µM, HEK293 tox inconclusive, 3T3 cytotox inconclusive
COc1cccc(CN2C(=O)OC3(CCN(Cc4ccccn4)CC3)C2(C)c2cccnc2)c1 (stereo not given)	3T3 cytotox inconclusive
COc1ccc(CNC(=O)C[C@@H]2CCNC[C@@H]2Cc2cc(CN(C)Cc3ccccc3)on2)cc1	HEK293 tox 40µM
OC(c1ccccc1)c1nc(Nc2ccc(C(F)(F)F)cc2)n[nH]1 (stereo not given)	HEK293 tox inconclusive, 3T3 cytotox inconclusive
CC1CCC(NC(=O)C2CCN(c3cc(C(F)(F)F)ncn3)CC2)CC1 (stereo not given)	NPR1 antag 2.24µM, Luciferase inh inconclusive, HEK293 tox inconclusive, 3T3 cytotox inconclusive
O=C(NCc1ccccc1Cl)C1CCN(Cc2ccccc2-c2ccccc2F)CC1	HEK293 tox inconclusive, 3T3 cytotox 44.7µM (no result: NPR1 antag, Luciferase inh)
CNC(=O)[C@H]1C[C@]2(CCCCN(CCO)C2=O)N(C(=O)Cc2cccs2)[C@H]1c1ccco1	HEK293 tox 35.5µM, 3T3 cytotox inconclusive (no result: NPR1 antag, Luciferase inh)
Cc1ccc(-c2nc(C(=O)N3CCN(c4ccc(C)cc4)CC3)no2)cc1	Luciferase inh 14µM
CO[C@H]1C(=O)N(C(C)C)[C@H]1C1CCN(C(=O)c2cc(C)n(C)n2)CC1	none (no result: NPR1 antag, Luciferase inh)
O=C(NCc1ccc(F)cc1)N1CCC(OCCOc2ccc(F)cc2)CC1	HEK293 tox inconclusive, 3T3 cytotox inconclusive
Cc1nn2c(c1-c1ccccc1OCc1ccccc1)N(Cc1cccnc1)CCC2	HEK293 tox 63µM, 3T3 cytotox inconclusive
C[C@@]12CO[C@@H](Cc3ccccc3)O[C@@H]1CC[C@]1(C)C2CC[C@@H](O)[C@H]1CC(=O)NCc1cc(F)cc(F)c1 (stereo not given in full)	HEK293 tox 39.8µM, 3T3 cytotox 39.8µM
CC1CCN(C(=O)c2csc(N3CCN(c4ccc(Cl)cc4)CC3)n2)CC1	NPR1 antag inconclusive, HEK293 tox inconclusive, 3T3 cytotox inconclusive
CN(c1ccccc1)c1cc(=O)c2ccnc(-c3cccnc3)c2o1	3T3 cytotox 17.8µM
COc1ccc(CCC(=O)N2CCC(F)(C(=O)N3CCCC3)CC2)cc1	HEK293 tox inconclusive (no result: NPR1 antag, Luciferase inh)
O=C(Cc1ccccc1)NC1CCCN(c2ccnc3ccnn23)C1 (stereo not given)	HEK293 tox inconclusive (no result: NPR1 antag, Luciferase inh)
O=C(c1ccc(Cl)nc1)N1CCC2(CC1)CCN(Cc1cccs1)c1ccccc1O2	NPR1 antag inconclusive, HEK293 tox 25.1µM, 3T3 cytotox inconclusive
COc1ccc(CCNC(=O)c2nc3sccn3c2-c2cccnc2)cc1	none (no result: NPR1 antag, Luciferase inh)
O=C(Cc1ccccc1)NCC1CN(Cc2ccc3[nH]ccc3c2)CC12CN(c1ccccc1)C2 (stereo not given)	HEK293 tox 40µM, 3T3 cytotox 22µM
Cc1ccccc1Nc1n[nH]c(C(O)c2ccc3c(c2)CCO3)n1 (stereo not given)	HEK293 tox inconclusive, 3T3 cytotox inconclusive
CC(C)c1nc2c(c(-c3ccc(Cl)cc3)n1)CN(C(=O)C(C)(C)C)CC2	HEK293 tox 40µM, 3T3 cytotox inconclusive (no result: NPR1 antag, Luciferase inh)
O=C(Cc1cccc(Cl)c1)N1CCCC(c2nn(-c3ccccc3)c(=O)[nH]2)C1 (stereo not given)	HEK293 tox 45µM, 3T3 cytotox inconclusive
COc1cc(NC(=O)CCN2CCCCCC2=O)ccc1NC(=O)C(C)(C)C	none
COc1ccc(-c2ccnc(-c3nnc(C)n3CCN(C)C)c2)cc1OC	3T3 cytotox 25µM
Cc1cn2nc(C(=O)NC3CCCCC3)cc2c(N2CCCC2)n1	none
O=C(Nc1ccc(Cl)cc1)N1Cc2[nH]cnc2C[C@H]1c1nc(-c2ccc(OC(F)(F)F)cc2)no1	NPR1 antag inconclusive, HEK293 tox 20µM, 3T3 cytotox 25.1µM
Cc1cc(Cn2cc3c4c(cccc42)[C@H](CC(C)C)N[C@H](C(=O)O)C3)no1	none
Cn1cc(C(O)c2nc(Nc3ccc(OC(F)(F)F)cc3)n[nH]2)cn1 (stereo not given)	HEK293 tox 112µM, 3T3 cytotox inconclusive
COc1ccc(CN2CCC3(CC2)C(=O)NCN3Cc2ccc(Cl)cc2)cc1	HEK293 tox 39.8µM, 3T3 cytotox inconclusive
O=C(NC1CCCN(c2cc(-c3ccccc3)[nH]n2)C1)c1ccc(F)cc1Cl (stereo not given)	Luciferase inh inconclusive, HEK293 tox inconclusive, 3T3 cytotox inconclusive
CCNC(=O)N1CC(C(=O)NCc2cccc(F)c2)CC(c2ccc(F)c(C)c2)C1 (stereo not given)	HEK293 tox inconclusive, 3T3 cytotox inconclusive
Cc1ccc(C(=O)NCc2ccnc3[nH]ccc23)cc1	Luciferase inh inconclusive
CC(=O)Nc1ccc(-c2nnc3n2CCN(C(=O)c2ccccc2Cl)C3)cc1	none (no result: NPR1 antag, Luciferase inh)
COc1ccccc1C(C)N(C)C(=O)c1csc2nc(-c3ccccc3C)cn12 (stereo not given)	Luciferase inh inconclusive, HEK293 tox 35.5µM, 3T3 cytotox inconclusive
O=C1c2c(nc(CNCc3cccc(F)c3)n2Cc2ccccc2)NCCN1Cc1cccc(Cl)c1	HEK293 tox inconclusive, 3T3 cytotox inconclusive
Cc1ccc(C(=O)N[C@H]2CO[C@H]3[C@@H]2OC[C@@H]3n2cc(CC3CCCCC3)nn2)cc1	HEK293 tox inconclusive, 3T3 cytotox 35µM
COc1cccc(-c2cc3c(=O)n(CCNC(=O)c4c(F)cccc4F)ccn3n2)c1	Luciferase inh 7.9µM
O=C(NCc1ccccc1)C1CCc2nnc(CN[S+](=O)([O-])c3ccccc3Cl)n21 (stereo not given)	none (no result: NPR1 antag, Luciferase inh)
O=C1CCC2(CNC(=O)NCCc3ccccc3)CCCC=C2N1 (stereo not given)	none (no result: NPR1 antag, Luciferase inh)
O=C(c1ccc(F)cc1)N1CCC(Cc2nc(C3CCOCC3)no2)CC1	NPR1 antag inconclusive, HEK293 tox inconclusive, 3T3 cytotox inconclusive
O=C(c1ccccc1Cl)N1CCN(c2cc(-c3ccccc3)[nH]n2)CC1	HEK293 tox 20µM, 3T3 cytotox inconclusive
COc1ccc(NC(=O)Cn2cccc2-c2nc(-c3ccccc3)no2)cc1OC	HEK293 tox 32µM, 3T3 cytotox 32µM
C=CCOc1c(OC)ccc2c1CN(Cc1ccccc1)C(=O)CCN2CC(O)Cc1ccccc1 (stereo not given)	HEK293 tox 50µM, 3T3 cytotox inconclusive (no result: NPR1 antag, Luciferase inh)
O=C(COc1ccc(Cl)cc1)N1CCN(c2cc(-c3ccccc3)[nH]n2)CC1	HEK293 tox 89µM, 3T3 cytotox inconclusive

Compound activity as filed in PubChem BioAssay.
